Test results reported in publication PMC7862700, “An all-to-all approach to the identification of sequence-specific readers for epigenetic DNA modifications on cytosine”.

Key:
Test in all cases: DAPPL (digital affinity profiling via proximity ligation, sequencing); 10 mM Tris-HCl pH 7.5, 50 mM NaCl, 1 mM DTT, 4% glycerol, room temperature, 30 min; GST-TFs on glutathione beads, 16-mer random dsDNA library, 0.1% formaldehyde crosslink after washing; high values mean tight binding
FEV = target: T1, FEV (Homo sapiens, UniProt Q99581 1-238); settings: protein: recombinant; tags: N-terminal GST; dsDNA, one strand shown
T1 sequence: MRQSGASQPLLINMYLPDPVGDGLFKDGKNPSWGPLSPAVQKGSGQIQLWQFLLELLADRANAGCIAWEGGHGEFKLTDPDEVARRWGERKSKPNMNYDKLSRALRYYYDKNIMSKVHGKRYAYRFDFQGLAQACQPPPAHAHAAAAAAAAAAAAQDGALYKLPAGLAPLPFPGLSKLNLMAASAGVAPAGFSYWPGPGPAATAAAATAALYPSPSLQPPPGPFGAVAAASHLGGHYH
Procedure, shortened: (§1)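 Binding signal is each hexamer's read frequency for a factor divided by its frequency in the tag-only sample. The factors were GST-fused human transcription factors from yeast, captured on glutathione beads, DNA-barcoded and pooled with that sample. Pools were incubated with 200 nmole of a random double-stranded 16-mer DNA library in Tris/NaCl/DTT/glycerol buffer at room temperature for 30 min, then washed, crosslinked with 0.1% formaldehyde, proximity-ligated with BsaI/T4 ligase (1 h, 37 °C), PCR-amplified and sequenced on an Illumina NextSeq500.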

ETV5 = ETV5 (Homo sapiens, UniProt P41161 1-510); settings: protein: recombinant; tags: N-terminal GST; dsDNA, one strand shown
Procedure, shortened: as §1

HSF1 = HSF1 (Homo sapiens, UniProt Q00613 1-529); settings: protein: recombinant; tags: N-terminal GST; chain copies: 3; dsDNA, one strand shown
Procedure, shortened: as §1

SPIC = target: T2, SPIC (Homo sapiens, UniProt Q8N5J4 1-248); settings: protein: recombinant; tags: N-terminal GST; dsDNA, one strand shown
T2 sequence: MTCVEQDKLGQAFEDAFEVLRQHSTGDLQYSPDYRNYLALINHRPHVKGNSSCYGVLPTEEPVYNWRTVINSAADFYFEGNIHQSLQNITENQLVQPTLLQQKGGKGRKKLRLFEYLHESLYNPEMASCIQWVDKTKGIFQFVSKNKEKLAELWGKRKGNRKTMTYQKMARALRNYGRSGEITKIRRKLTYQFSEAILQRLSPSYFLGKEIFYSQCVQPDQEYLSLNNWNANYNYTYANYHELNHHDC
Procedure, shortened: as §1

ELF4 = ELF4 (Homo sapiens, UniProt Q99607 1-663); settings: protein: recombinant; tags: N-terminal GST; dsDNA, one strand shown
Procedure, shortened: as §1

ELK4 = target: T3, ELK4 (Homo sapiens, UniProt P28324-2 1-405); settings: protein: recombinant; tags: N-terminal GST; dsDNA, one strand shown
T3 sequence: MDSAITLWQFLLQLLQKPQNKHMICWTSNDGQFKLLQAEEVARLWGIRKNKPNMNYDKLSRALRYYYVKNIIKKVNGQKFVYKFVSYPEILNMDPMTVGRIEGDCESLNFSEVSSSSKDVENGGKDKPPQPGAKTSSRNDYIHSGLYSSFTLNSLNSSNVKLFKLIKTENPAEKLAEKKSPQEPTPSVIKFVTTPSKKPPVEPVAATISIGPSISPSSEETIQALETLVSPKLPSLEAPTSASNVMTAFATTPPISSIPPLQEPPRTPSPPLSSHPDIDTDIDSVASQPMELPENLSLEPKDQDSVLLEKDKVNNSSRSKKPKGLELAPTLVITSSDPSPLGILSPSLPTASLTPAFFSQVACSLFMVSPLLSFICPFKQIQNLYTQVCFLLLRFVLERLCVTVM
Procedure, shortened: as §1

ETV2 = target: T4, ETV2 (Homo sapiens, UniProt O00321 1-342); settings: protein: recombinant; tags: N-terminal GST; dsDNA, one strand shown
T4 sequence: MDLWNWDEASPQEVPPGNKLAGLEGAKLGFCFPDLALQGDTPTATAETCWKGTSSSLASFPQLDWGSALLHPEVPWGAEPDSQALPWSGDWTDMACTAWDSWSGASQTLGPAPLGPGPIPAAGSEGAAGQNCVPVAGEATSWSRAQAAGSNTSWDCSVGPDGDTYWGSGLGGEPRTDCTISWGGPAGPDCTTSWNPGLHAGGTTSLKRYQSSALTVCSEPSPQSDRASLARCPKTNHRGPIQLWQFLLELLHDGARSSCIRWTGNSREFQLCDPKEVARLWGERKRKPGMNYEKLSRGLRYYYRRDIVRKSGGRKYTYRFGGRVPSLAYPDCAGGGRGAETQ
Procedure, shortened: as §1

ELF3 = target: T5, ELF3 (Homo sapiens, UniProt P78545 1-371); settings: protein: recombinant; tags: N-terminal GST; dsDNA, one strand shown
T5 sequence: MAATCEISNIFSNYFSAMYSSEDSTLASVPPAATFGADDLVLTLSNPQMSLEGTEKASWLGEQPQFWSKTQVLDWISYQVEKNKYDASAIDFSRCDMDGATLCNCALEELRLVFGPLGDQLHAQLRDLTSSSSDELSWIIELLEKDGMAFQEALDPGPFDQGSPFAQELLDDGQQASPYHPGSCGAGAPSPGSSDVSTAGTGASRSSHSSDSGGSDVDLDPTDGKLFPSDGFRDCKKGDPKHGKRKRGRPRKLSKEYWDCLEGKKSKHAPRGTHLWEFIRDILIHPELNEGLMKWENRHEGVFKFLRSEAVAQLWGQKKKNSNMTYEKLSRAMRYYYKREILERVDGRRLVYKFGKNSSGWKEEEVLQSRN
Procedure, shortened: as §1

CRX = CRX (Homo sapiens, UniProt O43186 1-299); settings: protein: recombinant; tags: N-terminal GST; dsDNA, one strand shown
Procedure, shortened: as §1

ETV1 = ETV1 (Homo sapiens, UniProt P50549 1-477); settings: protein: recombinant; tags: N-terminal GST; dsDNA, one strand shown
Procedure, shortened: as §1

ERF = target: T6, ERF (Homo sapiens, UniProt P50548 1-548); settings: protein: recombinant; tags: N-terminal GST; dsDNA, one strand shown
T6 sequence: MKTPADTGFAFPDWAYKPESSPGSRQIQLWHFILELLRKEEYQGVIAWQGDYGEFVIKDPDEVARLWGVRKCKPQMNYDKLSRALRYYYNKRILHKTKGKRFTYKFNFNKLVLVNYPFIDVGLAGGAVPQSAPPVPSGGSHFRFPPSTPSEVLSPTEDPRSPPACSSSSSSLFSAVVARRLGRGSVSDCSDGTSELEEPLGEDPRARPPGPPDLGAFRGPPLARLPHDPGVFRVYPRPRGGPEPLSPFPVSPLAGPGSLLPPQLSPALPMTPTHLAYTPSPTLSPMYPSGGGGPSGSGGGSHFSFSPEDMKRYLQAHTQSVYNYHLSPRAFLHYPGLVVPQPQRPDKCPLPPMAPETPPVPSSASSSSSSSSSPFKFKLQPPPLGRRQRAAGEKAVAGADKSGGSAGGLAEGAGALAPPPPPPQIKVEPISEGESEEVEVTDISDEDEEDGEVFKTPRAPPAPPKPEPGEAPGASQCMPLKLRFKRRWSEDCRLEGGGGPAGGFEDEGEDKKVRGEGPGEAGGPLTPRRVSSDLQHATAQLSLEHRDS
Procedure, shortened: as §1

ETV3L = target: T7, ETV3L (Homo sapiens, UniProt Q6ZN32 1-361); settings: protein: recombinant; tags: N-terminal GST; dsDNA, one strand shown
T7 sequence: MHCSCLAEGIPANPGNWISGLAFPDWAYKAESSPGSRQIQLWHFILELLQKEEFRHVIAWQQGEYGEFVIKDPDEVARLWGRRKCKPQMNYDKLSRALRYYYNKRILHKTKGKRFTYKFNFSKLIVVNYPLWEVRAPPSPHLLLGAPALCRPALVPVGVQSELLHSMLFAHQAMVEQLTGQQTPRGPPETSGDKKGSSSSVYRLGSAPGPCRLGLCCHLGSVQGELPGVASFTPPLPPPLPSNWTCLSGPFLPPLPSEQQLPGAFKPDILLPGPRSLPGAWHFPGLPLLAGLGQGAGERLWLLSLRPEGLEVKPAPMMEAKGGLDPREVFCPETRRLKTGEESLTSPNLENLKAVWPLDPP
Procedure, shortened: as §1

ETS2 = target: T8, ETS2 (Homo sapiens, UniProt P15036 1-469); settings: protein: recombinant; tags: N-terminal GST; dsDNA, one strand shown
T8 sequence: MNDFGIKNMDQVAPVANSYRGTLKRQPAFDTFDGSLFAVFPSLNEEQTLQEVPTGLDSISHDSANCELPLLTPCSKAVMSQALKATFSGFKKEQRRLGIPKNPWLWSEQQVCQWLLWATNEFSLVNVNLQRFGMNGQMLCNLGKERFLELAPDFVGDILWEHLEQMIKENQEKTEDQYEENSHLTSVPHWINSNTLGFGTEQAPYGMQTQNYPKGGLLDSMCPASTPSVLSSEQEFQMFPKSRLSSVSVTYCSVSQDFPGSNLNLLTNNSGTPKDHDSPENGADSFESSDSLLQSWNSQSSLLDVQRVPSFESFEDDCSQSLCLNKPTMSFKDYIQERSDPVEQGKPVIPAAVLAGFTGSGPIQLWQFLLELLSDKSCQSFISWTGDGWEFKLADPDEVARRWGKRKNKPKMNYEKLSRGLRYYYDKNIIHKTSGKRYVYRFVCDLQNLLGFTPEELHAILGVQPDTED
Procedure, shortened: as §1

SPDEF = target: T9, SPDEF (Homo sapiens, UniProt O95238 1-335); settings: protein: recombinant; tags: N-terminal GST; dsDNA, one strand shown
T9 sequence: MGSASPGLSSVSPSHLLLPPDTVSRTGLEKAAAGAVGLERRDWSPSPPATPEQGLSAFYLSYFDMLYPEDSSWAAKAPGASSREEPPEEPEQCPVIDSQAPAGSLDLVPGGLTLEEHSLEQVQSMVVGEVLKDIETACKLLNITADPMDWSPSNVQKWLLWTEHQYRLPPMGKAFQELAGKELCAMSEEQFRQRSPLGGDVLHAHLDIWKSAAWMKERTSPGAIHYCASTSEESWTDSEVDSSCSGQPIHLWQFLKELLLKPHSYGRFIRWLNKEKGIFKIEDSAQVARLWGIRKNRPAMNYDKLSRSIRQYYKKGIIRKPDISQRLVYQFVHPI
Procedure, shortened: as §1

ETV7 = target: T10, ETV7 (Homo sapiens, UniProt Q9Y603 1-341); settings: protein: recombinant; tags: N-terminal GST; dsDNA, one strand shown
T10 sequence: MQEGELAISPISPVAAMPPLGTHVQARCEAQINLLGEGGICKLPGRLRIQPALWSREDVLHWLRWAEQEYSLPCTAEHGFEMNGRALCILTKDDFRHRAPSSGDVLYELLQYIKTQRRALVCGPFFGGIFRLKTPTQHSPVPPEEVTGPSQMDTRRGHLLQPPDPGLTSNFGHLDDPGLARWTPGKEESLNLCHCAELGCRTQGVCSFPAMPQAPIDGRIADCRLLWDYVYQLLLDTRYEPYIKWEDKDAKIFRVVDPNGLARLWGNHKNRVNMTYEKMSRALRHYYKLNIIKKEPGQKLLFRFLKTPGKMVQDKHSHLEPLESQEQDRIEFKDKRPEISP
Procedure, shortened: as §1

ELF5 = target: T11, ELF5 (Homo sapiens, UniProt Q9UKW6-2 1-255); settings: protein: recombinant; tags: N-terminal GST; dsDNA, one strand shown
T11 sequence: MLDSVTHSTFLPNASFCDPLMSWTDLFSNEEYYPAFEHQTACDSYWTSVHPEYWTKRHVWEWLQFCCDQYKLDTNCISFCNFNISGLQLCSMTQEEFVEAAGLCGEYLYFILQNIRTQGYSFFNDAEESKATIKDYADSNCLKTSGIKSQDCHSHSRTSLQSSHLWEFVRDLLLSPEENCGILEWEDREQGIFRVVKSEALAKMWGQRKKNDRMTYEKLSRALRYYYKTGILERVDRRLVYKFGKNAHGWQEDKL
Procedure, shortened: as §1

ETV3 = target: T12, ETV3 (Homo sapiens, UniProt P41162-2 1-143); settings: protein: recombinant; tags: N-terminal GST; dsDNA, one strand shown
T12 sequence: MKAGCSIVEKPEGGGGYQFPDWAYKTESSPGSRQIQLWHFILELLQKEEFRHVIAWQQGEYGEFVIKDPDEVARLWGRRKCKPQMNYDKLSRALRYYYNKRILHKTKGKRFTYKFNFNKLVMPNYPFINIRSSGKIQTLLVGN
Procedure, shortened: as §1

ETV6 = ETV6 (Homo sapiens, UniProt P41212 1-452); settings: protein: recombinant; tags: N-terminal GST; dsDNA, one strand shown
Procedure, shortened: as §1

Chain of ETV5 (P41161 whole entry): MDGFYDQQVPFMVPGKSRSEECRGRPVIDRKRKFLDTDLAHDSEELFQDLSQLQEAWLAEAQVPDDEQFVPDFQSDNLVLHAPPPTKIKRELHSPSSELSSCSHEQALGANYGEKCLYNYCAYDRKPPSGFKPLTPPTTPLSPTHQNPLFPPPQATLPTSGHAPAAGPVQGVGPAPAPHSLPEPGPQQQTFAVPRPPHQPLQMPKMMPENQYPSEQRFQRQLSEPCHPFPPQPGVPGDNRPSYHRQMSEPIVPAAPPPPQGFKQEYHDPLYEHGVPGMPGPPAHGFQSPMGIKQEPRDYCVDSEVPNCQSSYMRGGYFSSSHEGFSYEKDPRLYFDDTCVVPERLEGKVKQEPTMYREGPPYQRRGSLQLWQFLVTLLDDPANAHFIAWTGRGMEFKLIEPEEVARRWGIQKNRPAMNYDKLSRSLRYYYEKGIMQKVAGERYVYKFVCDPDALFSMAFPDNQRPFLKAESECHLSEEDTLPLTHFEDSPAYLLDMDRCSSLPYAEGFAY
Chain of ETV1 (P50549 whole entry): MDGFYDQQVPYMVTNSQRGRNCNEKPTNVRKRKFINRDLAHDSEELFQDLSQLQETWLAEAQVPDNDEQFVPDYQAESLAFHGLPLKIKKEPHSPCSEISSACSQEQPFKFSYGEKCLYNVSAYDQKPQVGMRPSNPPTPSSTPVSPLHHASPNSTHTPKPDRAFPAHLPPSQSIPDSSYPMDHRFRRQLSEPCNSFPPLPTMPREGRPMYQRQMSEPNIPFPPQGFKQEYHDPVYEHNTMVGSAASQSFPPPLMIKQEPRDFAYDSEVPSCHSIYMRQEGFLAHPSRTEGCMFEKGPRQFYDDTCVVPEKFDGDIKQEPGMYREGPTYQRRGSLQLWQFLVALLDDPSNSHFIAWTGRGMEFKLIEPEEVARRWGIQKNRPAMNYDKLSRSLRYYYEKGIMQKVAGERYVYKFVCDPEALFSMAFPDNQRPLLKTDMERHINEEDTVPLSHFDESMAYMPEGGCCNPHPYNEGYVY
Chain of CRX (O43186 whole entry): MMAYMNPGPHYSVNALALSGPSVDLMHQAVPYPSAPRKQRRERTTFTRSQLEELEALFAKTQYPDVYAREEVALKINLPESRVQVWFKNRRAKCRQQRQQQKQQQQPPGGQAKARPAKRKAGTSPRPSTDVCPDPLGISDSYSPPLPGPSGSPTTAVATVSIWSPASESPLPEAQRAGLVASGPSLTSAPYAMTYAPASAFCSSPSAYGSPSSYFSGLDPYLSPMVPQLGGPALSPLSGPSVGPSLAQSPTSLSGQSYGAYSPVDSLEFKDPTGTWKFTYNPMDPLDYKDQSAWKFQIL
Chain of ETV6 (P41212 whole entry): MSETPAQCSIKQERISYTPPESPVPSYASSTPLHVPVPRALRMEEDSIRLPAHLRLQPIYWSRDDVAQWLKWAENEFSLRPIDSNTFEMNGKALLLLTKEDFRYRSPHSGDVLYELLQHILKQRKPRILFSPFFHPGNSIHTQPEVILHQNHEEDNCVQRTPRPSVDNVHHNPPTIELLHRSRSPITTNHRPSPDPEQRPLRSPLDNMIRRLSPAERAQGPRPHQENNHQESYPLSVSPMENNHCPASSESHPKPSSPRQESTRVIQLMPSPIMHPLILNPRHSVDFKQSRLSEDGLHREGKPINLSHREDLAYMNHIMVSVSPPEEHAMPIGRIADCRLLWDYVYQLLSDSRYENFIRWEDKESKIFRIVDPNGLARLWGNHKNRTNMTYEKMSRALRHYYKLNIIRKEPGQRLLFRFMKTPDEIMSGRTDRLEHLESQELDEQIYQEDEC
Chain of ELF4 (Q99607 whole entry): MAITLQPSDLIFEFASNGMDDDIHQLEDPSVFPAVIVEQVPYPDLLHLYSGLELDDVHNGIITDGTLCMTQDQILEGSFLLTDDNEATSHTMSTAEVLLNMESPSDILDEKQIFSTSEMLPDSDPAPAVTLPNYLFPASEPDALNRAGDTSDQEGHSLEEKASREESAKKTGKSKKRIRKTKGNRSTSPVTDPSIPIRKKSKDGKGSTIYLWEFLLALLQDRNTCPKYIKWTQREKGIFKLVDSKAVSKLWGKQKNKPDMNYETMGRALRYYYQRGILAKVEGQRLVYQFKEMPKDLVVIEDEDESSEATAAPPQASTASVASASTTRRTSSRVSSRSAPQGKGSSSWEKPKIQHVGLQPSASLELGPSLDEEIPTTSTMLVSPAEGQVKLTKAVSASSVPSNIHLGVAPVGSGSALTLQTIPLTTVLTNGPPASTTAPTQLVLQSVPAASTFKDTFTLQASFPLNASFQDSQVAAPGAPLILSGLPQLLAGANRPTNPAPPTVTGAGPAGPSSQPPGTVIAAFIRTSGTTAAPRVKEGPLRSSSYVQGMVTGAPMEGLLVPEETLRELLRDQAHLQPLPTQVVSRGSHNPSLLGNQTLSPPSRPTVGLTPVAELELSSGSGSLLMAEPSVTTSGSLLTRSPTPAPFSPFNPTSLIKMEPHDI
Chain of HSF1 (Q00613 whole entry): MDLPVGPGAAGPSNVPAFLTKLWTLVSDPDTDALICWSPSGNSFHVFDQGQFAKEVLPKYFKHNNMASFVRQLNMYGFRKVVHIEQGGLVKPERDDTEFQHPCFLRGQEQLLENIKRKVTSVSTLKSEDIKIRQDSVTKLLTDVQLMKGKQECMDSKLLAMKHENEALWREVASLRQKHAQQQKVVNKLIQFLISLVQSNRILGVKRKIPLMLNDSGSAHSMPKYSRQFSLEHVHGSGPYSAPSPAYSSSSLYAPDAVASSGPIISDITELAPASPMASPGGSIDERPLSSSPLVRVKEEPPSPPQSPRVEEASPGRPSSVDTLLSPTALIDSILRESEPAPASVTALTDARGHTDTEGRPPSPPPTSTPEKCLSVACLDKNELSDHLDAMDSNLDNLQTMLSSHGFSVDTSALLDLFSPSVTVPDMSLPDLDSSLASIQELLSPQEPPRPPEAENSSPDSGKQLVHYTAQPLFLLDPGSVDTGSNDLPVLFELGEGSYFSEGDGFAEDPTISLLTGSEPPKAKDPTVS

Sequence: TCCAAA
- binding signal (FEV): 1.18 fold enrichment (6-mer frequency, TF over GST control)
- binding signal (ETV5): 1.12 fold enrichment (6-mer frequency, TF over GST control)
- binding signal (HSF1): 1.3 fold enrichment (6-mer frequency, TF over GST control)
- binding signal (SPIC): 1.11 fold enrichment (6-mer frequency, TF over GST control)
- binding signal (ELF4): 1.25 fold enrichment (6-mer frequency, TF over GST control)
- binding signal (ELK4): 1.17 fold enrichment (6-mer frequency, TF over GST control)
- binding signal (ETV2): 1.01 fold enrichment (6-mer frequency, TF over GST control)
- binding signal (ELF3): 1.16 fold enrichment (6-mer frequency, TF over GST control)
- binding signal (CRX): 1.26 fold enrichment (6-mer frequency, TF over GST control)
- binding signal (ETV1): 1.1 fold enrichment (6-mer frequency, TF over GST control)
- binding signal (ERF): 1.14 fold enrichment (6-mer frequency, TF over GST control)
- binding signal (ETV3L): 1.18 fold enrichment (6-mer frequency, TF over GST control)
- binding signal (ETS2): 1.16 fold enrichment (6-mer frequency, TF over GST control)
- binding signal (SPDEF): 1.15 fold enrichment (6-mer frequency, TF over GST control)
- binding signal (ETV7): 1.14 fold enrichment (6-mer frequency, TF over GST control)
- binding signal (ELF5): 1.15 fold enrichment (6-mer frequency, TF over GST control)
- binding signal (ETV3): 1.2 fold enrichment (6-mer frequency, TF over GST control)
- binding signal (ETV6): 1.14 fold enrichment (6-mer frequency, TF over GST control)
